# Results reported in PubChem BioAssay AID1963576 (National Center for Advancing Translational Sciences (NCATS), 2024).
# Screen size: about 46,000 compounds; about 60 (0.1%) were called active. Not shown: some 3% with an inconclusive outcome. The full list was thinned out, with actives kept by preference. Values without a mark were called inactive. Calls follow the shape of the dose curve; as a rule, active = well fitted inhibition curve with a large enough effect; inconclusive = small, poorly fitted or top-dose-only effect; inactive = no such curve, though single readings can be large or run the other way.
# Assay: Primary qHTS assay for Inhibitors of ovarian cancer metastasis using an organotypic tumor microenvironment (TME) model. Also: nearly all actives have a fitted effect of over 65% in size.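 As to Potency: count of GFP cancer cells still attached after washing and fixation.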
# Details: SKOV3ip1-GFP adhesion/invasion on 3D omental model, fluorescence; series mostly up to 45.8 µM; activity change, negative = inhibition: at the top concentration
# Text: PI: Ernst Lengyel MD., Ph.D. Department of Obstetrics and Gynecology, Section of Gynecologic Oncology University of Chicago Medicine, Chicago, Illinois. The tumor microenvironment (TME) is a key determinant of metastatic efficiency. We performed a quantitative high-throughput screen (qHTS) of diverse medicinal chemistry tractable scaffolds (44,420 compounds) and pharmacologically active small molecules (386 compounds) using a layered organotypic, robust assay representing the ovarian cancer metastatic TME. This 3D model contains primary human mesothelial cells, fibroblasts, and extracellular matrix, to which fluorescently labeled ovarian cancer cells are added. Initially, 100 compounds inhibiting ovarian cancer adhesion/invasion to the 3D model in a dose-dependent manner were identified. Of those, eight compounds were confirmed active in five high-grade serous ovarian cancer cell lines and were further validated in secondary in vitro and in vivo biological assays. […] Specifically, NCGC00117362 and PP-121 inhibited ovarian cancer adhesion, invasion, and proliferation, whereas milciclib inhibited ovarian cancer invasion and proliferation. […] To evaluate the clinical potential of NCGC00117362, structure - activity relationship studies were performed. […] The three compounds identified have promise as therapeutics for prevention and treatment of ovarian cancer metastasis.
# PROTOCOL TABLE (as described by Inglese J, Shamu CE and Guy RK. 2007) SEQUENCE No. (e.g., 1, 2, 3, etc.); […] (e.g., Cells, Incubation, Reagent, etc.); VALUE; DESCRIPTION. 1; Cells; 4 uL; primary human omental fibroblast, black, clear bottom, low base, 1536-well Aurora assay plate. 2; Incubation; 48 hr; 37C. 3; Cells; 3 uL; 1,200 SKOV3ip1-GFP cells. 4; Compounds; 23nL; acoustic dispenser. 5; Incubation; 2 hr; room temperature. 6; Incubation; 16 hr; 37C. 7; Wash; 5 uL; 1x PBS. 8; Fixing; 5 uL; 4% paraformaldehyde (PFA). 9; Incubation; 15 min; room temperature 10; Wash, 5 uL; 1x PBS. 11; Detection; Fluorescence, excitation filter 488 nm, emission filter 509 nm. NOTES (numbers refer to Sequence numbers above) 1. For the 1,536-well format, 40 primary human omental fibroblasts and 400 mesothelial cells were seeded with 0.02 µg fibronectin and 0.02 µg collagen type I in 4 µL of growth media (2.3 mm2; Supplementary Fig. S1A). 2. Assay plates were incubated for 48 hours at 37 C. 3. After incubation, 1,200 SKOV3ip1-GFP were seeded in 3 µL of serum-free media (growth media minus FBS) on top of primary human omental cells. 4. Compounds or controls were added to each well immediately after the addition of the cancer cells. Compounds were screened in four doses (0.36-46 µmol/L), and the plates contained the positive control (Tomatine) in eight doses (0.035-75 µmol/L) and DMSO (equal volume controls) 5 - 6. The plates were incubated at room temperature for 2 hours and then at 37 degrees C for 16 hours. 7 - 10. Following incubation, the media were aspirated and each well washed with PBS (5 µL) and then fixed with 4% paraformaldehyde (PFA; 5 µL). After 15 minutes, the PFA solution was aspirated, PBS (5 µL) was added. 11. The number of GFP-labeled cells analyzed using a fluorescent cytometer TTP LabTech Acumen eX3 using 488 nm excitation filter and 509 nm emission filter. Data was normalized to the DMSO treated for negative and Tomatine treated wells for positive control. REFERENCES: Inglese J, Shamu CE and Guy RK, Reporting data from high throughput screening of small molecule libraries, Nature Chemical Biology, 2007, 3(8): 438-441. doi.org/10.1038/nchembio0807-438. Yasgar A, Shinn P, Jadhav A, Auld DS, Michael S, Zheng W, Austin CP, Inglese J and Simeonov A, Compound Management for Quantitative High-Throughput Screening. J. Assoc. Lab. Auto., 2008, 13: 79-89. doi: 10.1016/j.jala.2007.12.004.
# Potency is read from the fitted curve at half-maximal effect.
SMILES,outcome,Potency,"activity change, negative = inhibition"
CCc1ccc(NC(=O)CSc2nc3c([nH]c4ccccc43)c(=O)n2-c2cccc(OC)c2)cc1,–,–,-0.478%
O=C(NCCc1ccccc1)c1ccc2c(c1)N(Cc1ccc(F)cc1)C(=O)c1ccccc1S2(=O)=O,–,–,6.62%
COc1ccc(Cn2ccc3nc(C)c(C(=O)Nc4ccc(C)c(F)c4)cc3c2=O)cc1,–,–,1.42%
CCc1ccc(C=C2SC(=S)NC2=O)cc1,–,–,-4.26%
Cn1ccc2cc(S(=O)(=O)N3CCCC(C(=O)NCc4ccccc4F)C3)ccc21 (stereo not drawn),–,–,-6.3%
COc1ccc(-c2cc(C(=O)Nc3sc4c(c3C(N)=O)CCCC4)no2)cc1,–,–,33.1%
CN(CC(=O)Nc1ccccc1F)S(=O)(=O)c1ccc2c(c1)c(=O)n(C)c(=O)n2C,inactive,–,–
CCc1cccc(NC(=O)CN(c2ccc(C)c(C)c2)S(=O)(=O)c2ccsc2C(=O)OC)c1,–,–,1.97%
Cc1ccccc1-c1nc2cc(NC(=O)c3cccc(OCCC(C)C)c3)ccc2o1,–,–,1.04%
CCC(=O)Nc1ccccc1-c1nc2ccccc2n(CC(=O)Nc2ccc(C)c(C)c2)c1=O,–,–,2.4%
Cc1ccc2nc(COc3ccc(NC(=O)COc4ccccc4F)cc3)cc(=O)n2c1,inactive,–,–
Cc1cccc(NC(=O)c2nnn(CC(=O)Nc3ccc(C(C)C)cc3)c2N)c1C,inactive,–,–
COc1ccc(CCNC(=O)CCCCn2c(=O)c3ccccc3n(Cc3ccccc3C)c2=O)cc1OC,–,–,9.65%
CCN1CCN(c2ncnc3c2cnn3-c2ccc(C)c(C)c2)CC1,–,–,-2.4%
COc1ccc(Cn2cc(C(=O)c3ccc(C)cc3)c(=O)c3cc(OC)c(OC)cc32)cc1,–,–,-5.32%
CC(=O)OC[C@@H]1O[C@@H](n2ccc(=O)[nH]c2=O)[C@H](OC(C)=O)[C@H]1OC(C)=O,inactive,–,–
CCOC(=O)C1CCCN(S(=O)(=O)c2cc(-c3cc(C)no3)ccc2OC)C1 (stereo not drawn),–,–,-0.925%
Cc1ccc(C(=O)Nc2cc3c(cc2N2CCCC2)n(C)c(=O)c(=O)n3C)cc1,–,–,6.74%
Cc1cccc(N(C)C(=O)c2cc(S(=O)(=O)N3CCCCC3)c[nH]2)c1,–,–,5.29%
CCCOc1ccc(NC(=O)CC2C(=O)N(c3ccccc3)C(=O)N2Cc2ccco2)cc1 (stereo not drawn),–,–,2.15%
COc1ccc(C(=O)CSc2c(C(C)C)cnc3c2c(=O)n(C)c(=O)n3C)cc1,inactive,–,–
COc1cc(NC(=O)c2nn(-c3ccc(C)cc3)c(=O)c3c2c2ccccc2n3C)cc(OC)c1OC,–,–,2.39%

SMILES,outcome,Potency,"activity change, negative = inhibition"
COc1ccccc1CNC(=O)c1ccc(-n2c(C)cc3c2CCCC3)cc1,–,–,2.22%
Cc1cc(O)c(C(c2ccccc2)N2CCN(c3ccccc3F)CC2)c(=O)n1Cc1ccco1 (stereo not drawn),–,–,-0.378%
Cc1n[nH]c(C)c1S(=O)(=O)N1CCCC(C(=O)Nc2ccc(Br)cc2)C1 (stereo not drawn),–,–,6.06%
Cc1ccc(C(=O)Nc2ccccc2F)cc1S(=O)(=O)N1CCOCC1,inactive,–,–
Cc1ccc2c(c1)N(C(=O)Nc1ccc(Br)cc1F)CCO2,inactive,–,–
O=C(CC1C(=O)N(c2ccccc2)C(=O)N1CCc1cccs1)Nc1ccc(F)cc1 (stereo not drawn),inactive,–,–
Cc1cccc(CCNC(=O)c2ccc3c(c2)nc2n3CCC(C)C2)c1 (stereo not drawn),–,–,-15%
CCOC(=O)N1CCN([N+]([O-])=NOc2ccc([N+](=O)[O-])cc2[N+](=O)[O-])CC1,–,–,-4.51%
O=C(c1ccc(C(F)(F)F)cc1)N1CCC(c2nc(-c3ccc(S(=O)(=O)N4CCCC4)cc3)no2)CC1,inactive,–,–
Cc1ccc(NC(=O)c2nc(S(=O)(=O)Cc3cccc(C)c3)ncc2Cl)cc1,–,3.16 µM (active),–
CC=C(C(=CC)c1ccc(O)cc1)c1ccc(O)cc1,–,–,-8.67%
Cn1c(C(=O)Nc2cccc(C(F)(F)F)c2)cc2c(=O)n3ccccc3nc21,inactive,–,–
CCN(CC)CCNC(=O)c1c(C)[nH]c(C=C2C(=O)Nc3ccc(F)cc32)c1C,–,–,-23.8% [at 92.2 µM]
COc1ccc(CCNC(=O)C(=O)NCC(c2ccco2)S(=O)(=O)c2cccs2)cc1OC (stereo not drawn),–,–,12%
CC(C)c1ccc(Cn2c(COc3ccccc3)nc3ccccc32)cc1,–,–,-0.836%
Cc1cc(C)c2oc(C(=O)Nc3c(C(=O)Nc4ccccc4)oc4ccccc34)cc(=O)c2c1,–,–,-0.148%
COc1ccc(-c2cn3c(n2)sc2cc(C(=O)Nc4ccc(F)cc4)ccc23)cc1,–,–,5.93%
CCOc1cc(C2C(C(=O)OC)=C(C)NC3=C2C(=O)c2ccccc23)ccc1O (stereo not drawn),–,–,-5.14%
Cc1ccc(Cn2c(CNC(=O)Cc3cccc(C)c3)nc3cccnc32)cc1,–,–,-12.9%
CON=C(C(=O)N[C@@H]1C(=O)N2C(C(=O)OCOC(=O)C(C)(C)C)=C(C=Cc3scnc3C)CS[C@H]12)c1csc(N)n1,–,–,25.4%
COc1ccc(CNC(=O)CSc2nc3ccccc3nc2Cc2ccccc2)cc1,–,–,-20.8%
